The source made the active and inactive calls.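 How the source made its calls, unless noted: active means NADPH fluorescence slope more negative than the mean of all samples by about 3 SD, 99.7% confidence; inactive means the rest.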
Key:
[1] = inhibitors of TNFa-induced NFkB p65 translocation, primary screen, imaging, HUVEC, MLSMR starter and 10KST1 sets (AID 438;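 active means inhibition above 20% together with a positive visual image hit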;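 further: compound added about 3h40 before a 20 min TNFalpha stimulation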;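 on inhibition: signal is the nuclear over cytoplasmic p65 intensity ratio per well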); details: HUVEC TNFa-induced p65 nuclear translocation; cell count: measured here: nuclei count (cytotoxicity indicator), at 2.08 µM; inhibition: at 2 µM, stronger effect = higher value, 0% TNFa-plus-vehicle, 100% no-TNFa wells
[2] = endothelial E-selectin expression blockers – imaging, HUVEC, immunofluorescence, MLSMR starter and 10KST1 sets, primary screen (AID 487;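 active means visually confirmed hit in the image check and inhibition above 20%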;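 on inhibition: signal is fraction of cell area covered by stained E-selectin grains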;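 on nuclei count: 100% = median nuclei count of all wells on the same plate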); details: HUVEC TNFalpha-induced E-selectin immunofluorescence imaging, at 2 µM; inhibition: stronger effect = higher value; nuclei count: measured here: cell number, toxicity
[3] = Primary imaging screen for DUSP6 inhibitors that restore phospho-Erk in transfected HeLa cells, chemical complementation (AID 609;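 active means compounds giving at least 50% inhibition in the cell-based MKP-3 phosphatase rescue imaging test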;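 on inhibition: phospho-Erk level distribution per well compared with pooled transfected vehicle control wells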); details: HeLa MKP-3 transfected, phospho-Erk imaging KS statistic, at 10 µM, cells stimulated with TPA for 15 min
[4] = biological target: Dual specificity protein phosphatase 6 (Homo sapiens) (UniProt Q16828); assay: as above; details: HeLa MKP-3 transfected, phospho-Erk imaging KS statistic; at 10 µM; stronger effect = higher value; cells stimulated with TPA for 15 min
Sequence of Dual specificity protein phosphatase 6 (Homo sapiens) (Q16828 whole entry, looked up): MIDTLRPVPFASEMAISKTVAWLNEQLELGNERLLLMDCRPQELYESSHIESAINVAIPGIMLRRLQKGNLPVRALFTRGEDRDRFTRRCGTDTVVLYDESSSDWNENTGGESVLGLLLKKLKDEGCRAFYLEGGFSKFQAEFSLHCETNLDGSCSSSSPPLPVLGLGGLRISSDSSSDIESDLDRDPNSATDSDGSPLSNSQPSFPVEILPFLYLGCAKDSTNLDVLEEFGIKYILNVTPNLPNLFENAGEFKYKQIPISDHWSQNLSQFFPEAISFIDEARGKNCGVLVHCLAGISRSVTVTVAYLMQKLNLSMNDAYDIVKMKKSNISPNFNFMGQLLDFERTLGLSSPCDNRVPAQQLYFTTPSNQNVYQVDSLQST

[5] = biological target: Voltage-gated potassium channel subunit beta-2 (Rattus norvegicus) (UniProt P62483); assay: inhibitors of rat Kvbeta2 reductase activity – biochemical, NADPH fluorescence, primary screen (AID 622;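 active means fluorescence slope higher than the sample average by over 3 SD, cut at about -0.22 in these data, passing the limit was not always enough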;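 further: slope of raw intensity against log time taken from 70 to 1610 s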); details: recombinant KvBeta, 4-cyanobenzaldehyde reduction, at 10 µM, stronger effect = higher value
Sequence of Voltage-gated potassium channel subunit beta-2 (Rattus norvegicus) (P62483 whole entry, looked up): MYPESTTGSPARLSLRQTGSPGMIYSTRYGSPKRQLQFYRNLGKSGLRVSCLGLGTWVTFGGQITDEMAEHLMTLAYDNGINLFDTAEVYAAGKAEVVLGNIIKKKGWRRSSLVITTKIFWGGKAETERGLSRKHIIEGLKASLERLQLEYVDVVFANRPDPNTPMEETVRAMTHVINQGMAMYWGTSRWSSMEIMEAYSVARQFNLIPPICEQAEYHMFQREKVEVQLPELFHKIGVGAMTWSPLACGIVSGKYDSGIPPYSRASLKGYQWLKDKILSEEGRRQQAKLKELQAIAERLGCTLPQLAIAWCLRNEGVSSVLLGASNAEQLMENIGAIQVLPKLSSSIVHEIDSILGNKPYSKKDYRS

[6] = biological target: Voltage-gated potassium channel subunit beta-2 (Rattus norvegicus) (UniProt P62483); assay: enhancers of rat Kvbeta2 NADPH turnover – biochemical, NADPH fluorescence, primary screen (AID 623); details: Recombinant KvBeta, NADPH fluorescence decrease slope, 10 min; at 10 µM; stronger effect = lower value;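 further: fluorescence intensity change per second fitted from 20 to 320 s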
[7] = biological target: Alpha-2C adrenergic receptor (Homo sapiens) (UniProt P18825); assay: compounds altering alpha2C-coupled GIRK flux – cell-based, HEK293 alpha2C/GIRK1/2, thallium flux, primary screen (AID 624;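 active means fluorescence slope after compound addition differing from the mean of all screened samples at 99.7% confidence, in either direction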;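 further: slope of fluorescence ratio to pre-addition baseline per second over 15 to 24 s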); details: thallium flux BTC fluorescence, at 10 µM, actives lie on both sides
Sequence of Alpha-2C adrenergic receptor (Homo sapiens) (P18825 whole entry, looked up): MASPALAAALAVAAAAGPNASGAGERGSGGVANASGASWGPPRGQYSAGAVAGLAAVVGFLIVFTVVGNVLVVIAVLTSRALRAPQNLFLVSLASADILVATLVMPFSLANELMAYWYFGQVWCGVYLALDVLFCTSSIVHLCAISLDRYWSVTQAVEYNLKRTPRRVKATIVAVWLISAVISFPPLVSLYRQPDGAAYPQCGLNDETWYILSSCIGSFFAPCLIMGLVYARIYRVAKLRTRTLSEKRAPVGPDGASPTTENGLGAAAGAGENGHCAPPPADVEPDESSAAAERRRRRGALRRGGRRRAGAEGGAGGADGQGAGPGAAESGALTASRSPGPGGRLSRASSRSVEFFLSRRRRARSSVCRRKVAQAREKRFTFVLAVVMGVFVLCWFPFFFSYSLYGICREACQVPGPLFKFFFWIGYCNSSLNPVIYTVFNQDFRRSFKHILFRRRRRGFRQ

[8] = inhibitors of larval lipid processing in zebrafish, primary screen, whole organism, PED6 fluorescence, gall bladder and intestine (AID 686;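 active means a full or partial loss of lipid-probe fluorescence in the fish gall bladder, intestine or both, judged by eye; inactive means no fluorescence loss, or compound toxic to the fish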;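 further: larvae 5 to 7 days old with five fish per well; signal comes from phospholipase A2 cleavage of quenched PED6 carried via bile; overnight exposure to compound and PED6 before scoring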); details: Zebrafish larvae PED6 lipid processing, fluorescence scoring; screened at 20 µM (by protocol)
[9] = loss of swimming-algae plug formation – whole organism, Chlamydomonas reinhardtii, WT vs cilia-less mutant, absorbance, 96-well, primary screen (AID 463189;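 active means inhibition at or above 50% relative to wild type and mutant plate controls; inactive means inhibition below 50%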;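 further: 0% = wild type cc124 cells in DMSO and 100% = ciliumless bld1 mutant cells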); details: Chlamydomonas reinhardtii gravitaxis, OD600 absorbance, 2 days; at 10 µM; stronger effect = higher value
[10] = biological target: Muscarinic acetylcholine receptor M4 (Homo sapiens) (UniProt P08173); assay: M4-linked GIRK flux change, two-sided – cell-based, HEK293 M4/GIRK, thallium flux, BTC-AM, M4 allosteric agonist project, primary screen (AID 625;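 active means fluorescence slope after compound addition differing from the mean of all tested samples at 99.7% confidence, mostly higher but some lower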;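 further: thallium influx through GIRK channels coupled to M4 in HEK293 cells with BTC-AM dye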); details: at 10 µM, actives lie on both sides
Sequence of Muscarinic acetylcholine receptor M4 (Homo sapiens) (P08173 whole entry, looked up): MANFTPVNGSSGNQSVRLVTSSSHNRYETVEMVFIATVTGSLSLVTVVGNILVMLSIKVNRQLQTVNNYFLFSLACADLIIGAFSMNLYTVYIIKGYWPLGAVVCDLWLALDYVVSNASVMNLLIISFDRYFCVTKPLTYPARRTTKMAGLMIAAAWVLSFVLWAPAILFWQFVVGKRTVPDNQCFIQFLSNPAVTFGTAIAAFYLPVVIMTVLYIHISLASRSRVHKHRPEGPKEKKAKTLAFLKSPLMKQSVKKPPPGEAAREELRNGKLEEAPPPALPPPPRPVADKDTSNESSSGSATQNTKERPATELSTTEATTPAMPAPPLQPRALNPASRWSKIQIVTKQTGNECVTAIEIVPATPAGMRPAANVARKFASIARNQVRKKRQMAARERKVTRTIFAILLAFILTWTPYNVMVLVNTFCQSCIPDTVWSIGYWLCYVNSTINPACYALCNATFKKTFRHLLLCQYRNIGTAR

[11] = measured here: cell density z-score
[12] = measured here: nuclear c-Myc green intensity z-score
[13] = measured here: nuclear pErk red intensity z-score, stronger effect = higher value

## CCOC(=O)CSC1=C(C#N)C(c2ccc(OC)cc2)C2=C(CC(C)(C)CC2=O)N1 (centres undefined)
[1]
  cell count: 362
  inhibition: -10.7% (inactive)
[2]
  inhibition: -126% (inactive)
  nuclei count: 174%
[3]; [11]
  z-score: 0.65
[3]; [12]
  z-score: -1.25
[3]; [13]
  z-score: -0.233
[4]
  inhibition: -8.59% (inactive)
[5]
  fluorescence slope: -0.411 (inactive)
[6]
  NADPH fluorescence slope: -0.000354 (inactive)
[7]
  slope: 0.00489 (inactive)
[8]
  outcome: inactive
[9]
  inhibition: 25.7% (inactive)

## CCOC(=O)CCc1c(C)c(C#N)c2[nH]c3ccccc3n2c1=O
[1]
  cell count: 536
  inhibition: -1.4% (inactive)
[2]
  inhibition: -8.6% (inactive)
  nuclei count: 82.5%
[3]; [11]
  z-score: -0.186
[3]; [12]
  z-score: -0.0675
[3]; [13]
  z-score: -0.0374
[4]
  inhibition: 15.9% (inactive)
[5]
  fluorescence slope: -0.617 (inactive)
[6]
  NADPH fluorescence slope: -3.7e-05 (inactive)
[7]
  slope: 0.00416 (inactive)
[8]
  outcome: active; weak signal in gallbladder and intestine
[9]
  inhibition: 18.4% (inactive)

## COC(=O)C1=C(N)Oc2cc(C)oc(=O)c2C1c1ccncc1 (centres undefined)
[1]
  cell count: 346
  inhibition: -2.7% (inactive)
[2]
  inhibition: 29.3% (inactive)
  nuclei count: 149%
[3]; [11]
  z-score: -0.595
[3]; [12]
  z-score: -0.189
[3]; [13]
  z-score: 1.46
[4]
  inhibition: -2.59% (inactive)
[5]
  fluorescence slope: -0.404 (inactive)
[6]
  NADPH fluorescence slope: -0.000149 (inactive)
[7]
  slope: 0.00558 (inactive)
[8]
  outcome: active; weak signal in gallbladder and intestine
[9]
  inhibition: 28.1% (inactive)

## CN1CCN(CCC(=O)N2c3ccccc3Sc3ccc(Cl)cc32)CC1
[1]
  cell count: 450
  inhibition: -3.2% (inactive)
[2]
  inhibition: -122% (inactive)
  nuclei count: 176%
[3]; [11]
  z-score: 0.831
[3]; [12]
  z-score: 0.747
[3]; [13]
  z-score: -0.386
[4]
  inhibition: 0.671% (inactive)
[5]
  fluorescence slope: -0.432 (inactive)
[6]
  NADPH fluorescence slope: -5.3e-05 (inactive)
[7]
  slope: 0.00551 (inactive)
[8]
  outcome: inactive
[9]
  inhibition: 15.9% (inactive)

## C=CCNc1nc(-c2ccc(O)c(C(N)=O)c2)cs1
[1]
  cell count: 651
  inhibition: -7.7% (inactive)
[2]
  inhibition: -37.4% (inactive)
  nuclei count: 154%
[3]; [11]
  z-score: 1.4
[3]; [12]
  z-score: -1.92
[3]; [13]
  z-score: 0.332
[4]
  inhibition: 7.48% (inactive)
[5]
  fluorescence slope: -0.465 (inactive)
[6]
  NADPH fluorescence slope: -0.000295 (inactive)
[7]
  slope: 0.00459 (inactive)
[8]
  outcome: inactive
[9]
  inhibition: 22.9% (inactive)

## Cc1cc(C)cc(CC2CC(=O)N(c3cc(C)on3)C2=O)c1 (centres undefined)
[1]
  cell count: 491
  inhibition: -7% (inactive)
[2]
  inhibition: -80.4% (inactive)
  nuclei count: 132%
[3]; [11]
  z-score: -0.204
[3]; [12]
  z-score: -0.209
[3]; [13]
  z-score: 1.15
[4]
  inhibition: 3.66% (inactive)
[5]
  fluorescence slope: -0.517 (inactive)
[6]
  NADPH fluorescence slope: -6.6e-05 (inactive)
[7]
  slope: 0.00547 (inactive)
[8]
  outcome: inactive
[9]
  inhibition: 2.69% (inactive)

## CCN(CC)C(=O)CSC1=C(C#N)C(c2cccs2)C=C(C)N1 (centres undefined)
[1]
  cell count: 685
  inhibition: -20% (inactive)
[2]
  inhibition: -137% (inactive)
  nuclei count: 171%
[3]; [11]
  z-score: -0.342
[3]; [12]
  z-score: -0.599
[3]; [13]
  z-score: 1.19
[4]
  inhibition: -10.6% (inactive)
[5]
  fluorescence slope: -0.405 (inactive)
[6]
  NADPH fluorescence slope: -4.9e-05 (inactive)
[7]
  slope: 0.00539 (inactive)
[8]
  outcome: inactive
[9]
  inhibition: -1.96% (inactive)

## COc1cc(C)nc(Oc2ccc(OCCOc3ccc(C)cc3)nn2)n1
[1]
  cell count: 440
  inhibition: -2.4% (inactive)
[2]
  inhibition: -191% (inactive)
  nuclei count: 163%
[3]; [11]
  z-score: 0.149
[3]; [12]
  z-score: -0.102
[3]; [13]
  z-score: 0.972
[4]
  inhibition: 2.46% (inactive)
[5]
  fluorescence slope: -0.415 (inactive)
[6]
  NADPH fluorescence slope: -3.1e-05 (inactive)
[7]
  slope: 0.00505 (inactive)
[8]
  outcome: inactive
[9]
  inhibition: 3.2% (inactive)

## COc1ccc(C=NCCCN2CCOCC2)cc1
[1]
  cell count: 638
  inhibition: -9.5% (inactive)
[2]
  inhibition: -363% (inactive)
  nuclei count: 165%
[3]; [11]
  z-score: -1.79
[3]; [12]
  z-score: -1.02
[3]; [13]
  z-score: 1.46
[4]
  inhibition: -0.159% (inactive)
[5]
  fluorescence slope: -0.486 (inactive)
[6]
  NADPH fluorescence slope: -8.5e-05 (inactive)
[7]
  slope: 0.00493 (inactive)
[8]
  outcome: inactive
[9]
  inhibition: -6.33% (inactive)

## CCOC(=O)CSc1nc(N(C)C)nc(N(C)C#N)n1
[1]
  cell count: 570
  inhibition: -6.8% (inactive)
[2]
  inhibition: -140% (inactive)
  nuclei count: 113%
[3]; [11]
  z-score: 0.476
[3]; [12]
  z-score: -0.876
[3]; [13]
  z-score: -1.19
[4]
  inhibition: 5.57% (inactive)
[5]
  fluorescence slope: -0.478 (inactive)
[6]
  NADPH fluorescence slope: -0.00031 (inactive)
[7]
  slope: 0.00712 (inactive)
[8]
  outcome: inactive
[9]
  inhibition: -9.74% (inactive)

## N#CC1=C(N)C(C#N)(C#N)[C@H](c2ccncc2)[C@H]2CN(C(=O)OCc3ccccc3)CC=C12
[1]
  cell count: 555
  inhibition: -9.5% (inactive)
[2]
  inhibition: -136% (inactive)
  nuclei count: 192%
[3]; [11]
  z-score: -0.56
[3]; [12]
  z-score: -0.0237
[3]; [13]
  z-score: -0.0209
[4]
  inhibition: 20.3% (inactive)
[5]
  fluorescence slope: -0.271 (inactive)
[6]
  NADPH fluorescence slope: -4.4e-06 (inactive)
[7]
  slope: 0.00576 (inactive)
[8]
  outcome: inactive
[9]
  inhibition: 7.4% (inactive)

## Cc1cc(NC(=O)CSc2nc(-c3cccnc3)ccc2C#N)no1
[1]
  cell count: 733
  inhibition: -10.3% (inactive)
[2]
  inhibition: -53% (inactive)
  nuclei count: 171%
[3]; [11]
  z-score: 0.472
[3]; [12]
  z-score: 0.655
[3]; [13]
  z-score: -0.248
[4]
  inhibition: 4.25% (inactive)
[5]
  fluorescence slope: -0.414 (inactive)
[6]
  NADPH fluorescence slope: -4.1e-05 (inactive)
[10]
  fluorescence slope: 0.00502 (inactive)
[8]
  outcome: inactive
[9]
  inhibition: 44.8% (inactive)

## CCOC(=O)C1/C(=N\O)CC(C)(O)C(C(=O)OCC)C1c1ccc(OC)c(OC)c1 (centres undefined)
[1]
  cell count: 573
  inhibition: -0.9% (inactive)
[2]
  inhibition: -36% (inactive)
  nuclei count: 149%
[3]; [11]
  z-score: 0.422
[3]; [12]
  z-score: -0.512
[3]; [13]
  z-score: -0.582
[4]
  inhibition: 1.98% (inactive)
[5]
  fluorescence slope: -0.416 (inactive)
[6]
  NADPH fluorescence slope: -5.9e-05 (inactive)
[10]
  fluorescence slope: 0.0045 (inactive)
[8]
  outcome: inactive
[9]
  inhibition: 1.71% (inactive)

Reference: PubChem BioAssay
